Our source for the growth values is PubChem BioAssay (NCI).

The panel holds about 83,000 compounds, 20% with a hit somewhere; the sample as a whole holds those more often.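 Compound tested at a single concentration for 48 hours in 96-well plates; a percent growth value below 10 was scored as active.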 Unmarked numbers belong to inactive results. Activity calls are given as the source filed them.

Holding throughout (assay): NCI-60 one-dose screen, 48 h (100 = growth as untreated, 0 = no growth, -100 = all killed)
For one assay, the system named is HCT-15 colon. Conditions: 10 µM unless noted.
The subject of the next assay is HT29 colon. The following applies: 10 µM unless noted.
A further assay deals with SNB-75 CNS. The following applies: 10 µM unless noted.
The test system of a further assay is SNB-19 CNS. The following applies: 10 µM unless noted.
For the next assay, the system named is U251 CNS. Conditions: 10 µM unless noted.
Another assay relates to PC-3 prostate. The following applies: 10 µM unless noted.
The test system of another assay is SK-MEL-5 melanoma. The following applies: 10 µM unless noted.
A further assay has as its system UACC-62 melanoma. Conditions: 10 µM unless noted.
The subject of a further assay is LOX IMVI melanoma. Conditions: 10 µM.
A further assay has as its system SK-MEL-28 melanoma. Conditions: 10 µM unless noted.
In the next assay the test system is SK-MEL-2 melanoma. The following applies: 10 µM unless noted.
The test system of the next assay is SN12C renal. The following applies: 10 µM unless noted.
For another assay, the system named is UO-31 renal. The following applies: 10 µM unless noted.
In another assay the test system is TK-10 renal. The following applies: 10 µM unless noted.
The next assay deals with ACHN renal. The following applies: 10 µM unless noted.
For a further assay, the system named is CAKI-1 renal. Conditions: 10 µM unless noted.
In a further assay the test system is CCRF-CEM leukemia. Conditions: 10 µM unless noted.
The test system of another assay is MOLT-4 leukemia. Conditions: 10 µM unless noted.
The next assay has as its system A498 renal. Conditions: 10 µM unless noted.

Regarding `Cc1ccc(S(=O)(=O)NC(=O)NCCSSCCNC(=O)NS(=O)(=O)c2ccc(C)cc2)cc1`, the growth is 96.7% in the assay with HCT-15 colon; 108% with HT29 colon; 85.5% in the assay on SNB-75 CNS; 99.4% with SNB-19 CNS; 98.6% with U251 CNS; 96.6% in the assay on PC-3 prostate. Besides, the growth with SK-MEL-5 melanoma is 97.8%; in the assay on UACC-62 melanoma, 101%; with LOX IMVI melanoma, 98.2%; in the assay with SK-MEL-28 melanoma, 109%; in the assay on SK-MEL-2 melanoma, 112%; in the assay with SN12C renal, 100%. The growth with UO-31 renal was 90.3%; in the assay with TK-10 renal, 102%; with ACHN renal it was 96.2%; in the assay with CAKI-1 renal, 96.5%; with CCRF-CEM leukemia it was 99.1%; in the assay on MOLT-4 leukemia it was 110%.
For the compound `O=S(=O)(O)c1ccc(O)c(C2CCCCC2)c1`, the growth in the assay with HCT-15 colon is 96.6%; in the assay with HT29 colon, 98.6%; with SNB-75 CNS it was 77.2%; with SNB-19 CNS, 104%; with U251 CNS, 96.6%; in the assay on PC-3 prostate it was 98.5%. Also, the growth with SK-MEL-5 melanoma was 101%; in the assay with UACC-62 melanoma it was 109%; in the assay with LOX IMVI melanoma, 105%; with SK-MEL-28 melanoma, 110%; in the assay on SK-MEL-2 melanoma, 102%; in the assay on SN12C renal, 105%. Also, the growth in the assay on UO-31 renal is 91%; with TK-10 renal, 95%; with ACHN renal it was 105%; in the assay with CAKI-1 renal, 94.4%; in the assay on A498 renal, 66.3%; in the assay on CCRF-CEM leukemia it was 110%. For the same compound, the growth with MOLT-4 leukemia is 99.9%.
Take `ON1CCCC1`: the growth is 101% with HCT-15 colon; 95.3% in the assay with HT29 colon; 83.2% with SNB-75 CNS; 103% with SNB-19 CNS; 100% in the assay with U251 CNS; 101% in the assay on PC-3 prostate. Moreover, the growth with SK-MEL-5 melanoma is 109%; in the assay on UACC-62 melanoma, 105%; in the assay with LOX IMVI melanoma it was 94.8%; in the assay with SK-MEL-28 melanoma, 106%; in the assay with SK-MEL-2 melanoma, 106%; in the assay with SN12C renal, 102%. Also, the growth in the assay with UO-31 renal is 95.5%; in the assay on TK-10 renal, 94%; with ACHN renal it was 109%; with CAKI-1 renal, 92.9%; in the assay on A498 renal, 97.5%; with MOLT-4 leukemia, 81%.
Turning to `O=C(Nc1ccccc1)c1ccco1`, the growth with HCT-15 colon was 105%; in the assay on HT29 colon it was 100%; in the assay with SNB-75 CNS, 87%; in the assay on SNB-19 CNS, 107%; with U251 CNS, 96.1%; in the assay with PC-3 prostate, 100%. Besides, the growth in the assay with SK-MEL-5 melanoma was 104%; with UACC-62 melanoma, 104%; in the assay with LOX IMVI melanoma it was 97.6%; with SK-MEL-28 melanoma, 105%; with SK-MEL-2 melanoma, 99.1%; with SN12C renal, 109%. For the same compound, the growth with UO-31 renal was 86.1%; in the assay with TK-10 renal, 98.9%; in the assay on ACHN renal, 107%; in the assay with CAKI-1 renal, 95.9%; with CCRF-CEM leukemia it was 107%; with MOLT-4 leukemia, 93.5%.
For `Cn1/c(=N\N=C\c2ccccc2OCCO)sc2ccccc21`, the growth is 82.4% with HCT-15 colon; 109% in the assay on HT29 colon; 115% in the assay with SNB-75 CNS; 96.7% in the assay with SNB-19 CNS; 100% in the assay with U251 CNS; 76.5% in the assay with PC-3 prostate. Also, the growth in the assay on SK-MEL-5 melanoma was 88%; in the assay on UACC-62 melanoma, 90%; in the assay with LOX IMVI melanoma it was 100%; with SK-MEL-28 melanoma, 124%; in the assay with SK-MEL-2 melanoma it was 104%; in the assay with SN12C renal it was 102%. The growth was 57.2% in the assay on UO-31 renal; 109% in the assay on TK-10 renal; 92.5% in the assay with ACHN renal; 88.9% in the assay with CAKI-1 renal; 103% in the assay on A498 renal; 93.3% in the assay with CCRF-CEM leukemia. In the assay with MOLT-4 leukemia, the growth is 62.7%.
With `OCC1OC(n2ccc3c2ncn2ncnc32)C(O)C1O` (configuration not stated), the growth in the assay on HCT-15 colon is 26.9%; with HT29 colon, 14.2%; in the assay with SNB-75 CNS it was 58.6%; in the assay with SNB-19 CNS, 50.3%; in the assay with U251 CNS it was 78.6%; in the assay on PC-3 prostate, 14.6%. Also, the growth is 45.4% with SK-MEL-5 melanoma; 61.2% with UACC-62 melanoma; 12.9% in the assay on LOX IMVI melanoma; 92.5% with SK-MEL-28 melanoma; 67.7% in the assay with SK-MEL-2 melanoma; 27.5% with SN12C renal. The growth in the assay with UO-31 renal is 27.6%; in the assay on TK-10 renal it was 22.2%; in the assay on ACHN renal, 29%; in the assay on CAKI-1 renal it was 43.5%; in the assay on A498 renal it was -5.58% (active); in the assay on CCRF-CEM leukemia it was 14.1%. Also, the growth with MOLT-4 leukemia is 16.1%.
On to `CC(CC(CCC(=O)O)(c1ccccc1)c1ccccc1)N(C)C` (configuration not stated), for which the growth is 95.6% in the assay with HCT-15 colon; 105% in the assay with HT29 colon; 99.6% in the assay with SNB-75 CNS; 110% in the assay with SNB-19 CNS; 92.3% in the assay on U251 CNS; 103% in the assay with PC-3 prostate. In addition, the growth in the assay on SK-MEL-5 melanoma is 95.5%; with UACC-62 melanoma, 103%; in the assay on LOX IMVI melanoma it was 98.8%; with SK-MEL-28 melanoma, 104%; in the assay with SK-MEL-2 melanoma it was 104%; in the assay on SN12C renal it was 99.2%. The growth was 91.4% with UO-31 renal; 98.2% in the assay with TK-10 renal; 106% with ACHN renal; 95% in the assay with CAKI-1 renal; 95% with A498 renal; 98.9% in the assay with CCRF-CEM leukemia. Besides, in the assay on MOLT-4 leukemia, the growth was 107%.
Regarding `O=C(CC(CC(=O)c1ccccc1)c1ccccn1)c1ccccc1`, the growth is 106% in the assay on HCT-15 colon; 95.5% in the assay with HT29 colon; 92.6% in the assay on SNB-75 CNS; 93.3% in the assay with SNB-19 CNS; 99.3% with U251 CNS; 85.1% in the assay on PC-3 prostate. Further, the growth in the assay on SK-MEL-5 melanoma is 95.4%; with UACC-62 melanoma it was 87.2%; in the assay on LOX IMVI melanoma, 94.2%; in the assay with SK-MEL-28 melanoma, 110%; in the assay on SK-MEL-2 melanoma, 106%; in the assay on SN12C renal, 92.6%. For the same compound, the growth in the assay on UO-31 renal was 68.6%; in the assay on TK-10 renal, 123%; in the assay with ACHN renal it was 97.8%; in the assay with A498 renal, 94.2%; in the assay on CCRF-CEM leukemia, 103%; in the assay on MOLT-4 leukemia it was 102%.
In the case of `ClCC(Cl)C1CCC(Cl)C(Cl)C1` (configuration not stated), the growth is 99% in the assay on HCT-15 colon; 103% in the assay with HT29 colon; 89.6% with SNB-75 CNS; 99.8% in the assay on SNB-19 CNS; 99.6% in the assay on U251 CNS; 102% in the assay with PC-3 prostate. Moreover, the growth was 105% with SK-MEL-5 melanoma; 103% in the assay with UACC-62 melanoma; 95.9% in the assay with LOX IMVI melanoma; 103% in the assay with SK-MEL-28 melanoma; 110% with SK-MEL-2 melanoma; 104% in the assay with SN12C renal. Besides, the growth in the assay on UO-31 renal was 86.3%; with TK-10 renal, 100%; in the assay with ACHN renal, 99.3%; in the assay with CAKI-1 renal, 97.2%; in the assay with A498 renal, 85.5%; in the assay with CCRF-CEM leukemia it was 97.5%. In addition, the growth with MOLT-4 leukemia is 105%.
